Screening results from PubChem.
Most compounds without a hit are left out; they make up all but 3.5% or so of the library.
FBW7 act = FBW7 E3 ligase activators, primary screen, biochemical, AlphaScreen, human. F-box/WD repeat-containing protein 7 (Homo sapiens), Q969H0. AlphaScreen FBW7–phospho-cyclin E peptide binding, activator screen. normalized activity (activation), % at 26.1 µM. 650,000 tested, 0.13% active. AID 1259310, 2017; in the data active means normalized activity above about 1.9%;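 further: purified mutant Fbw7 with reduced substrate affinity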
Target sequence (Q969H0 whole entry, looked up): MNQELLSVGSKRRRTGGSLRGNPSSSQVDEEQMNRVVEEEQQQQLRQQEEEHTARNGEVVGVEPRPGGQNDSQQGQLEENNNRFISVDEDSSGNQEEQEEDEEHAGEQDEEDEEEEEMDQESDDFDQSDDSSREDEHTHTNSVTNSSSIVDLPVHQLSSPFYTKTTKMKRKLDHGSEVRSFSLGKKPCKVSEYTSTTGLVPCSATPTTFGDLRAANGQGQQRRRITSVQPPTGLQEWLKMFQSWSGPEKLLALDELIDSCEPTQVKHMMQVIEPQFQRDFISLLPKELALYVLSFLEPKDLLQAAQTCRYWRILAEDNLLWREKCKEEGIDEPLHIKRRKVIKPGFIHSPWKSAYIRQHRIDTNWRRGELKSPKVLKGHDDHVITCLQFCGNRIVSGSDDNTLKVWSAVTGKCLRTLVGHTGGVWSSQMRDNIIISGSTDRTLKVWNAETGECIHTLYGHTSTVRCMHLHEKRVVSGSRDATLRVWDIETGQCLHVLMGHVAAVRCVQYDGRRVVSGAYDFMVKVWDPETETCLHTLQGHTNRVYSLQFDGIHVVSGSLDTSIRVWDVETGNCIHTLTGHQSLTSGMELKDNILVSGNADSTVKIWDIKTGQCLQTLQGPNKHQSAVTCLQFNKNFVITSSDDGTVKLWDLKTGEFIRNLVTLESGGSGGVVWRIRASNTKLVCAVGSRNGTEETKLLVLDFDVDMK
GPR151 activ = activators of human GPR151, primary screen, cell-based, PathHunter beta-arrestin, luminescence. PathHunter beta-arrestin GPR151 cells. activation, % at 11.2 µM. 650,000 tested, 1% active. AID 1508602, 2020; in the data active means activation above about 4.9%;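 further: 0% = median of compound wells and 100% = cells with positive control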
TEAD-YAP block = TEAD-YAP interaction inhibition, primary screen, TEAD-YAP interaction inhibitor project, luminescence, HEK-TIYL cells; 640,000 tested, 1.4% active; inhibition, % at 9.12 µM; TEAD-Gal4/YAP UAS-luciferase luminescence; in the data active means inhibition above about 32%;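 further: 0% = median of test compound wells and 100% = reference inhibitor wells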
MITF primary = MITF inhibitors, primary screen, biochemical, AlphaScreen, human; 650,000 tested, 0.91% active; inhibition, % at 2.6 µM; AlphaScreen MITF homodimerization, bead proximity signal; AID 1259374, 2018; in the data active means inhibition above about 50%;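 further: 0% = vehicle wells with protein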
* = called active by the depositor.

SMILES	FBW7 act	GPR151 activ	TEAD-YAP block	MITF primary
COc1ccc(C2CC(=O)C3=C(C2)NC(C)=C(C(=O)OC(C)C)C3c2ccc(F)cc2)cc1OC (centres undefined)	0	0	42*	-14
O=c1[nH]cc(N=Cc2ccc(O)cc2)c(=O)[nH]1	1	-1	-1	-2
NS(=O)(=O)c1cccc(NC(=O)CSc2nnc(NCc3ccccc3)s2)c1	0	0	-17	11
O=c1[nH]c2ccc(NC(=S)Nc3ccccc3F)cc2[nH]1	0	0	12	0
O=c1/c(=C\c2cn(Cc3ccc(Cl)cc3Cl)nc2-c2ccccc2)sc2nc3ccccc3n12	0	-2	1	5
COc1cc(OC)cc(C(=O)N/N=C(\C)CC(=O)NC2CCCCC2)c1	0	0	60*	-3
COc1cc(-c2cn[nH]c2)cc2c(=O)[nH]c([C@H](N)Cc3cccc(F)c3)nc12	0	-1	72*	-2
N#Cc1c(Cl)nsc1N/N=C/c1ccccc1	0	2	41*	4
CCCNC(=O)CCC(=O)Nc1ncc(-c2ccc(C)cc2)n1C	0	-1	93*	-1
Cc1cc(I)cc2c1NC(C(=O)O)C1CC=CC21 (centres undefined)	0	2	8	50
CC(C)[C@@H](CO)Nc1ccc2ncc(-c3ccc(N(C)C)cc3)n2n1	-1	-1	-4	-8
O=[N+]([O-])c1ccc(N2CCN(c3ncnc4c3c(-c3ccccc3)cn4-c3ccc(F)cc3)CC2)cc1	0	-2	-11	-3
CCCn1cnc2c(cnn2-c2ccccc2)c1=O	0	0	-31	-2
Cc1ccc(C)c(NC(=O)c2c[nH]c(=O)n(-c3ccc(C)c(C)c3)c2=O)c1	0	0	5	-8
COc1ccc(S(=O)(=O)N(CC(=O)NCCc2ccc(OC)c(OC)c2)c2ccc(C)cc2)cc1	0	-1	36*	1
O=C1CC(c2cccc(Br)c2)c2c(ccc3ccccc23)N1 (centres undefined)	0	0	51*	5
CC(=O)c1ccc(N2C(=O)/C(=C3/C(=O)N(C(C)=O)c4ccccc43)SC2=S)cc1	0	-1	-5	7
Cc1cc2[nH]c(=O)c(=O)[nH]c2cc1S(=O)(=O)N(C)Cc1ccccc1	0	0	1	5
COc1ccc(C2Nc3ccccc3NC3=C2C(=O)CC(c2ccc(Cl)cc2)C3)cc1OC (centres undefined)	0	2	-1	3
Cc1nn(C)c(C)c1-c1nc(NC2CCN(Cc3ccccc3)CC2)c2ncn(C(C)C)c2n1	0	0	72*	-2
COc1ccc(S(=O)(=O)/N=C2\C=C(Cl)C(=O)C(Cl)=C2Cl)cc1	0	1	2	7
O=C1NC(=S)NC(=O)C1=CN1CCCc2ccccc21	2.5*	0	14	31
Cc1nnc(SCC(=O)Nc2cc(Cl)cc(Cl)c2)n1N	0	0	-7	12
COc1ccc(-c2cncc(-c3cc(NCC(OC)OC)nc(C)n3)c2)cc1	0	1	-2	9
OCCN1CCN(C(c2ccccn2)c2ccc3cccnc3c2O)CC1 (centres undefined)	-1	0	10	93*
SMILES	FBW7 act	GPR151 activ	TEAD-YAP block	MITF primary
Cc1ccc(OCC(=O)Oc2cccc(NC(=O)c3ccccc3Cl)c2)cc1C	0	0	61*	3
C/C(CC(=O)Nc1ccccc1C#N)=N\NC(=O)c1ccncc1	1.9*	1	6	9
COc1cccc(CN(CCN(C)C)C(=O)c2cnc3cc(-c4cn[nH]c4)ccn23)c1	0	-2	-10	-4
C/C(=N\N=C1/NC(=O)C(C)S1)c1ccc(C)cc1 (centres undefined)	0	0	47*	-1
c1ccc(CCSc2nnnn2-c2ccccc2)cc1	0	0	-47	1
N/C(=N\OC(=O)c1ccccc1F)c1ccccn1	1	-9	82*	18
Cc1ccc2c(C)nc(N3CCCC(NCC4COc5ccccc5O4)CC3)nc2c1 (centres undefined)	1.9*	0	-18	5
O=C(Nc1nc(-c2ccc(S(=O)(=O)N3CCCCCC3)cc2)cs1)c1cccs1	0	0	-1	5
C(=N\Nc1nnc2c(n1)[nH]c1ccccc12)/c1ccccn1	-2	0	56*	27
Cc1cc(C)n(-c2ccc(C(=O)OCC(=O)c3ccccc3)cc2)n1	0	1	2	0
C/C(=N\Nc1cc(-n2cc(C)cn2)ncn1)c1ccccc1	0	0	-10	4
CN(C)C(=O)CSc1nnc(-c2ccco2)n1C	2.1*	-1	5	17
O=C(CCc1ccccc1)Nc1ccc(Oc2ccc3c(c2)C(=O)NC3=O)cc1	0	0	52*	-3
CCN(CC)CC(=O)Nc1ccc2c(c1)OCO2	0	0	-2	3
C=CCNC(=S)N/N=C(\C)c1ccc2ccccc2c1	0	0	4	10
COC(=O)Cc1ccc(NC(=O)c2ccc(C(C)(C)C)cc2)cc1	0	1	71*	-11
O=C(Cc1ccc([N+](=O)[O-])cc1)OCC(=O)c1ccc2ccccc2c1	0	1	46*	20
Cc1cnc(Nc2ccc(N3CCOCC3)cc2)nc1NCc1cccnc1	0	0	-9	8
COc1ccc2c(c1)c(CC(=O)Nc1ccccn1)c(C)n2C(=O)c1ccc(Cl)cc1	0	2	37*	0
CCN1CCCC1CNC(=O)C1=C(C)C(=O)OC12CCCCC2 (centres undefined)	0	1	-2	-6
COc1cccc(Nc2cc(C)nc3ccc(OC)cc23)c1	0	1	8	29
O=C(c1nc2ccccn2c1CNCC(c1ccccc1)c1ccccc1)N1CCCC1	0	0	30	-6
CCOC(=O)c1sc(NC(=O)COc2ccc(C)cc2)c(C(=O)OCC)c1C	1	0	-2	0
O=C(CCl)NCc1ccc2[nH]c3c(c2c1)CCCC3	0	2	34*	15
Nc1cc(C(=O)NCc2ccco2)ccc1Cl	0	-1	-13	6
SMILES	FBW7 act	GPR151 activ	TEAD-YAP block	MITF primary
CCN(CC)S(=O)(=O)c1cc(C(=O)Oc2cccc(NC(=O)c3ccccc3Cl)c2)ccc1C	0	0	55*	4
Cc1ccc(C(=O)O)cc1NC(=O)c1cc(=O)c2ccccc2o1	0	3	5	-3
CCC(=O)N(/C=C1\Sc2ccccc2C1=O)c1ccccc1OC	0	1	83*	-2
N#Cc1cc2c(nc1SC1CC(=O)N(c3ccccc3)C1=O)CCC2 (centres undefined)	0	1	39*	-9
c1nc(NCC2CCCO2)c2c3c(sc2n1)CCCC3 (centres undefined)	0	1	-2	-1
COC(=O)c1ccc(Nc2cc(C)nc3ccc(Cl)cc23)cc1	0	1	49*	13
